# Reference: the supplement of paper PMC3842684
# Columns and labels:
# [1] = tested on: P. falciparum NF54-pfs16-GFP early (I-III) stage gametocytes; assay: relative % inhibition of viable gametocyte number; higher = more gametocytocidal; details: stage: early (I-III) gametocyte, incubation 72 h
# Procedure, shortened: (§1)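 Viable gametocytes were counted by confocal imaging as elongated GFP objects carrying MitoTracker Red signal above a cut-off, after 72 h of compound exposure (5 or 0.5 µM) at 37°C in 5% CO2 and 5% O2 and overnight staining. The NF54 pfs16-GFP gametocytes had been magnet-isolated at early (I/IIa, day 2) or late (day 8) stage and plated at 10% parasitaemia, 0.1% haematocrit in 384-well poly-D-lysine imaging plates. Relative inhibition was normalised to vehicle and positive-control wells within each plate.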
# [2] = tested on: P. falciparum NF54-pfs16-GFP late (IV-V) stage gametocytes; assay: as above; details: stage: late (IV-V) gametocyte, incubation 72 h
# Procedure, shortened: as §1
Compound,relative % inhibition ([1]; 0.5 µM),relative % inhibition ([1]; 5 µM),relative % inhibition ([2]; 0.5 µM),relative % inhibition ([2]; 5 µM)
CCCCc1c(C)nc2c(OC)cccc2c1O,12.7%,-0.633%,35.7%,63.9%
Cc1ccc(-c2cc3c(nn2)-c2ccccc2C3=O)cc1,2.74%,95%,102%,70.6%
Cc1ccc(Cn2c(N3CCC(C(=O)NCc4cccs4)CC3)nc3ccccc32)cc1,10.4%,35.6%,5.62%,23.8%
COC(=O)c1ccc(C2C3=C(O)CC(c4ccc(F)cc4)CC3=Nc3ccccc3N2C(=O)c2ccccc2)cc1 (stereo not drawn),26.9%,103%,88.6%,98.4%
CCCCCCOC(=O)C1=C(C)NC(=O)NC1c1ccccc1F (stereo not drawn),9.08%,4.18%,-3.35%,3.92%
COc1ccc(-c2c(C)nn3c(N)c(C#N)cnc23)cc1OC,-24.1%,22.9%,63.6%,108%
CC(C)(C)c1ccc(O)c(CNC2CCCCC2)c1,89.9%,90.6%,61.1%,81%
Oc1ccc(Cl)cc1CNc1nc2ccccc2[nH]1,16.5%,37.3%,-1.55%,13.6%
Cc1cc(C)c2nc(N3CCC(C(=O)NCCCN4CCC(N5CCCCC5)CC4)CC3)sc2c1,8.57%,90.7%,-24.9%,44.2%
FC(F)(F)c1cccc(Nc2nc3ccccc3nc2Nc2cccc(C(F)(F)F)c2)c1,96.8%,102%,105%,103%
COc1ccc(CCn2c(=N)c(C(=O)NCc3cccnc3)cc3c(=O)n4cccc(C)c4nc32)cc1,45.1%,70.9%,-7.36%,11.2%
O=C(CSc1ccc2nnc(-c3cccc(F)c3)n2n1)Nc1ccc2c(c1)OCO2,10.3%,1.63%,19%,32.1%
